Consider 14 compounds from PubChem BioAssay (NCATS).

Each structure is given as a SMILES string. Values joined by “and” are separate entries in the source; they are usually repeats but may differ in a detail not shown here. Equal entries are not always repeated. Unmarked numbers belong to inactive results. Records with an inconclusive call do not appear. Active and inactive are the calls of the source. Unless noted, calls come from the whole dose curve; as a rule, active = well fitted curve in the direction sought with a large enough effect; inconclusive = small, poorly fitted or top-dose-only effect, or another doubt; inactive = no such curve, though single readings can be large; an effect the other way counts as inactive or inconclusive.

For one experiment, the system named is PA-1. Briefly: Primary qHTS to identify gynecologic anti-cancer compounds using libraries of approved drugs and bioactive compounds (AID 1345084). Note: % is set by controls: 0 for no effect and ±100 for the full control effect; nearly all actives have a fitted effect of over 55% in size. The settings on record: Gynecologic cancer cell panel viability, ATPlite luminescence, 48 h; series mostly up to 57.5 µM. The essentials:
(§1)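 Luminescence from the ATPlite ATP-monitoring reagent indicates viable cell number; lower signal means cytotoxicity. Cells received compound 16 h after seeding and were exposed for 48 h across five concentrations.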
Background: In qHTS, concentration-response curves come from the screen itself.

A further experiment deals with SKOV3. The description is as above. As to conditions: Gynecologic cancer cell panel viability, ATPlite luminescence, 48 h; series mostly up to 57.5 µM. The essentials:
as §1

The next experiment deals with Tov-21-G. Described as above. The settings on record: Gynecologic cancer cell panel viability, ATPlite luminescence, 48 h; series mostly up to 57.5 µM. The essentials:
as §1

A further experiment concerns Tov112D. Described as above. As to conditions: Gynecologic cancer cell panel viability, ATPlite luminescence, 48 h; series mostly up to 57.5 µM. The essentials:
as §1

The nature of experiment [1]: Drug repurposing screens with cells derived from glioblastoma tumor samples (AID 1345199). For activity, negative = cell killing: % is set by controls: 0 for no effect and ±100 for the full control effect. Note: nearly all actives have a fitted effect of over 40% in size. Note: potency is the fitted concentration of half-maximal effect. The settings on record: GBM patient neurospheres viability, ATP luminescence, 48 h. The essentials:
(§2)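 Primary testing used CD133+ neurospheres from four GBM patients, seven concentrations, 48 h exposure and ATP-based viability; confirmation added three slower-growing patient lines.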

The test system of a further experiment is astro. The description is as above. The settings on record: viability, ATP luminescence, 48 h; series mostly up to 45.9 µM. The gist of the method:
as §2

Experiment [2] concerns the target Nuclear receptor subfamily 1 group I member 2 (Rattus norvegicus) (UniProt Q9R1A7). Briefly: qHTS assay for small molecule activators of the rat pregnane X receptor (rPXR) signaling pathway (AID 651751; call rule not given here; note: 0% is about no effect). The settings on record: rPXR reporter cells, luciferase (One-Glo), 24 h.
Experiment [3] is described as follows: qHTS assay for small molecule activators of the human pregnane X receptor (PXR) signaling pathway (AID 720659; call rule not given here; note: 0% is about no effect).
Experiment [4] in a line: qHTS assay to identify inhibitors of the type 1 interferon - major histocompatibility complex class I in skeletal muscle: Counter screen cell viability and HiBit confirmation (AID 1347412). Note: % is set by controls: 0 for no effect and ±100 for the full control effect; nearly all actives have a fitted effect of over 60% in size. As to conditions: iHSKM muscle cells + IFN-b, HiBiT or CellTiter-Glo, 24 h; Potency: HiBiT; Viability, at 45.9 µM (top of the series). The gist of the method: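 Duplicate plates, pinned identically: one read for HiBiT-tagged endogenous HLA-B luminescence, the other for ATP-content viability via CellTiter Glo. Cells were genome-engineered human myoblasts given 4 ng/ml IFN-b; compounds 12-pt, 1:3 from 46 uM final; 24 hr exposure.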

Where [5] appears, read: at 45.9 µM (top of the series), tumour line B.
The mark [6] stands for this setting: at 45.9 µM (top of the series), tumour line D.
Setting [7] is: at 46.1 µM (top of the series), tumour line C.
The mark [8] stands for this setting: at 46 µM (top of the series), tumour line A.

Sequence of Nuclear receptor subfamily 1 group I member 2 (Rattus norvegicus) (Q9R1A7 whole entry, looked up): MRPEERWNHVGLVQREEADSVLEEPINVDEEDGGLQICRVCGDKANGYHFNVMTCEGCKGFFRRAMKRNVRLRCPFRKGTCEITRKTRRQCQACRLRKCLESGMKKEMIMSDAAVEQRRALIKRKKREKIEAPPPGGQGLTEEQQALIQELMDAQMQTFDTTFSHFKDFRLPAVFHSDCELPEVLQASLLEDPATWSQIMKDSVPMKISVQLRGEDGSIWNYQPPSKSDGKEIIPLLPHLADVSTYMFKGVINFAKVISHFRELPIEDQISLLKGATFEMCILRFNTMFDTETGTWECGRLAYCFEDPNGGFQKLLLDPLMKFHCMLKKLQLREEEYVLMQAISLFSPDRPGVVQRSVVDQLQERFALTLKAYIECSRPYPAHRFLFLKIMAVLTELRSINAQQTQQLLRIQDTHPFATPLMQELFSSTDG

Consider `Cn1cc(S(C)=O)c(=O)c2ccc(F)cc21` (centres undefined), for which the Potency result in the experiment on PA-1, in the experiment on SKOV3, in the experiment with Tov-21-G, in the experiment with Tov112D and in the experiment with astro was “inactive” each time. Moreover, the activity, negative = cell killing in experiment [1] (setting [5]) is -9.03%; in [1] (setting [6]) it was -4.06%; in [1] (setting [7]), -1.4%.

Turning to `O=C(O)[C@@H](O)[C@H](O)[C@H](O)[C@@H](O)C(=O)O`, the Potency result in the experiment with PA-1, in the experiment on SKOV3, with Tov-21-G, in the experiment on Tov112D and in the experiment with astro was “inactive” throughout. Besides, the activity, negative = cell killing in [1] (setting [5]) was -15.2%; in [1] (setting [6]) it was 6.93%; in experiment [1] (setting [7]), -6.4%.

Turning to `O=C(Oc1ccccc1)c1ccccc1O`, the Potency result in the experiment with PA-1, in the experiment with SKOV3, in the experiment on Tov-21-G, in the experiment on Tov112D and in the experiment on astro was “inactive” in each case. Moreover, the activity, negative = cell killing was -4.53% in experiment [1] (setting [5]), 13.5% in experiment [1] (setting [6]), -25.7% in experiment [1] (setting [8]) and -8.91% in [1] (setting [7]). Besides, in experiment [2], the max response was 9.53% and -0.74%. The compound was called inactive in [3].

With `CC(=O)CC/C=C(\C)CC/C=C(\C)CC/C=C(\C)CCC=C(C)C`, the Potency result in the experiment on PA-1, with SKOV3, with Tov-21-G, in the experiment with Tov112D and with astro was “inactive” throughout. The activity, negative = cell killing in experiment [1] (setting [5]) is -12.4%; in experiment [1] (setting [6]), -10.7%; in experiment [1] (setting [7]), 4.26%.

Turning to `Cc1cccc(N(C)C(=S)Oc2ccc3c(c2)CCC3)c1`, the Potency result in the experiment on PA-1, in the experiment on SKOV3, with Tov-21-G, in the experiment with Tov112D and in the experiment on astro was “inactive” each time. In addition, in [1] (setting [5]), the activity, negative = cell killing is -19.8%. Also, the Potency was 17.8 µM (active) in [1] (tumour line A) and 20 µM (active) in experiment [1] (tumour line D).

As for `CC(=O)OC/C=C(C)/C=C/C=C(C)/C=C/C1=C(C)CCCC1(C)C`, the Potency entry in the experiment with PA-1, with SKOV3, with Tov-21-G, with Tov112D and in the experiment on astro was “inactive” in each case. The activity, negative = cell killing was -7.14% in experiment [1] (setting [5]), -23.4% in [1] (setting [6]) and -13.6% in [1] (setting [7]).

Consider `Cc1cccc(C)c1NC(=O)c1cc(S(N)(=O)=O)c(Cl)cc1O`, for which the Potency entry in the experiment on PA-1, in the experiment with SKOV3, in the experiment with Tov-21-G, in the experiment on Tov112D and in the experiment with astro was “inactive” in each case. Further, the activity, negative = cell killing is -11.2% in experiment [1] (setting [5]), -8.64% in [1] (setting [6]) and -16.5% in [1] (setting [7]). For the same compound, in [1] (tumour line A), the Potency was 35.5 µM (active).

With `CC(COc1ccccc1)NN` (centres undefined), the Potency result with PA-1, in the experiment on SKOV3, in the experiment with Tov-21-G, in the experiment with Tov112D and in the experiment with astro was “inactive” in each case. Moreover, the activity, negative = cell killing is -5.24% in [1] (setting [5]), 14.4% in experiment [1] (setting [6]), -26.7% in experiment [1] (setting [8]) and 4.61% in [1] (setting [7]).

In the case of `C=CCOc1cc(Cl)ccc1C(=O)NCCN(CC)CC`, the Potency result in the experiment on PA-1, with SKOV3, with Tov-21-G, in the experiment on Tov112D and with astro was “inactive” each time. The activity, negative = cell killing is -22.9% in experiment [1] (setting [5]) and 2.19% in [1] (setting [7]). Moreover, the Potency in experiment [1] (tumour line A) was 10 µM (active).

In the case of `O=C(O)Cc1ccccc1Oc1ccc(Cl)cc1Cl`, the Potency result in the experiment with PA-1, with SKOV3, with Tov-21-G, in the experiment on Tov112D and in the experiment with astro was “inactive” each time. In addition, the activity, negative = cell killing was -7.43% in [1] (setting [5]), -9.2% in experiment [1] (setting [6]) and 1.53% in experiment [1] (setting [7]).

In the case of `CCCCCC1Nc2cc(C(F)(F)F)c(S(N)(=O)=O)cc2S(=O)(=O)N1` (centres undefined), the Potency entry in the experiment on PA-1, in the experiment with SKOV3, in the experiment on Tov-21-G, in the experiment on Tov112D and in the experiment with astro was “inactive” in each case. The results for the activity, negative = cell killing in experiment [1] (setting [5]), in experiment [1] (setting [6]) and in experiment [1] (setting [7]) were -8.57%, -19.1% and -6.63%, respectively.

As for `COc1cc(C(=O)NC2CCCNC2)cc(OC)c1OC` (centres undefined), the Potency entry with PA-1, in the experiment on SKOV3, in the experiment on Tov-21-G, with Tov112D and in the experiment with astro was “inactive” in each case. Further, the figures for the activity, negative = cell killing in [1] (setting [5]), in experiment [1] (setting [6]) and in experiment [1] (setting [7]) were -2.35%, -10.6% and 15.7%, respectively.

For the compound `COC(=O)C1=C(C)NC(COC(N)=O)=C(C(=O)OC(C)C)C1c1cccc(Cl)c1Cl` (centres undefined), the Potency result (in the experiment with PA-1; in the experiment on SKOV3; with Tov-21-G; with Tov112D; in experiment [4]) was “inactive” each time. The activity, negative = cell killing in experiment [1] (setting [5]) was 0.976%. In addition, the Potency is 8.91 µM (active) in experiment [1] (tumour line A) and 12.6 µM (active) in [1] (tumour line D).

Consider `Cc1ncc(CO)c(CO)c1O`, for which the Potency entry with PA-1, in the experiment on SKOV3, in the experiment on Tov-21-G, in the experiment with Tov112D and in the experiment with astro was “inactive” throughout. The activity, negative = cell killing in experiment [1] (setting [5]) was 0.285%; in [1] (setting [6]), -6.71%; in [1] (setting [7]), 3.74%. Also, in experiment [2], the max response is -2.11%. Moreover, in experiment [3], the compound was called inactive.
